{"source": "PubChem BioAssay (Tox21)", "note": "Inconclusive results are not listed. The source made the active and inactive calls. Unless noted, calls come from the whole dose curve; as a rule, active = well fitted curve in the direction sought with a large enough effect in the repeat runs; inconclusive = weak or mixed curves; inactive = no such curve, though single readings can be large; an effect the other way counts as inactive or inconclusive. % is set by controls: 0 for no effect and ±100 for the full control effect."}
{"system": "not listed separately", "test": "qHTS assay to identify small molecule antagonists of the estrogen related receptor (ERR) signaling pathway - cell viability counter screen (AID 1224818)", "conditions": "ERR reporter cell line viability counter screen; series mostly up to 92.2 µM; viability change, negative = cytotoxic: at the top concentration", "how_it_was_run": "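Fluorescence from CellTiter-Fluor, read 30 min after reagent addition at 37 C, measured viability of ERR cells exposed to compounds for 17.5 h. Cells had settled 6 h before dosing.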"}
{"smiles": "O=C1NCN(c2ccccc2)C12CCN(CC1COc3ccccc3O1)CC2", "note": "(stereo not drawn)", "viability change, negative = cytotoxic": "-13.8% [at 46.1 µM] (inactive)"}
{"smiles": "CCOP(=O)(NC(C)C)Oc1ccc(SC)c(C)c1", "note": "(stereo not drawn)", "viability change, negative = cytotoxic": "-10.8% (inactive)"}
{"smiles": "CS(=O)(=O)c1ccc(C(=O)C2C(=O)CCCC2=O)c([N+](=O)[O-])c1", "viability change, negative = cytotoxic": "0.845% (inactive)"}
{"smiles": "CCOCCOC(C)=O", "viability change, negative = cytotoxic": "-2.95% (inactive)"}
{"smiles": "O=[N+]([O-])c1cc([N+](=O)[O-])c2ccccc2c1", "viability change, negative = cytotoxic": "-5.99% (inactive)"}
{"system": "not listed separately", "test": "qHTS assay to identify small molecule antagonists of the estrogen related receptor (ERR) signaling pathway (AID 1224819; note: nearly all actives have a fitted effect of over 50% in size)", "conditions": "ERR reporter cell line, luciferase inhibition; series mostly up to 92.2 µM; activity change, negative = inhibition: at the top concentration", "how_it_was_run": "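Luminescence readout (One-Glo, 30 min, RT) of ERR cell line after 18 h compound exposure at 37 C; cells seeded 2,000/well, pre-incubated 6 h, compounds pinned from DMSO stocks.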"}
{"smiles": "CS(=O)(=O)c1ccc(C(=O)C2C(=O)CCCC2=O)c([N+](=O)[O-])c1", "activity change, negative = inhibition": "-13.9% (inactive)"}
{"smiles": "CCOCCOC(C)=O", "activity change, negative = inhibition": "-4.72% (inactive)"}
{"smiles": "O=[N+]([O-])c1cc([N+](=O)[O-])c2ccccc2c1", "activity change, negative = inhibition": "-11.8% (inactive)"}
{"system": "not listed separately", "test": "qHTS assay to identify small molecule agonists of the estrogen related receptor (ERR) signaling pathway (AID 1224820)", "conditions": "ERR reporter cell line, luciferase agonist mode; series mostly up to 92.2 µM; activation: at the top concentration", "how_it_was_run": "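After 6 h plating (2,000 cells/well) and 18 h compound treatment at 37 C, ERR cells were lysed with One-Glo and luminescence read after 30 min at room temperature.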"}
{"smiles": "O=C1NCN(c2ccccc2)C12CCN(CC1COc3ccccc3O1)CC2", "note": "(stereo not drawn)", "activation": "-32.4% [at 46.1 µM] (inactive)"}
{"smiles": "CS(=O)(=O)c1ccc(C(=O)C2C(=O)CCCC2=O)c([N+](=O)[O-])c1", "activation": "-15.2% (inactive)"}
{"smiles": "CCOCCOC(C)=O", "activation": "-5.57% (inactive)"}
{"smiles": "O=[N+]([O-])c1cc([N+](=O)[O-])c2ccccc2c1", "activation": "-17% (inactive)"}
{"system": "estrogen-related receptor alpha (ERRalpha) with PGC-1alpha coactivator, human", "test": "qHTS assay to identify small molecule antagonists of the estrogen related receptor signaling pathway with the pleiotropic PPARgamma coactivator (PGC) (AID 1224821; calls by dose curve;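 note: lower luminescence signal means antagonism of PGC/ERR signalling; nearly all actives have a fitted effect of over 50% in size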)", "conditions": "ERR/PGC reporter cell line, luciferase, antagonist mode; series mostly up to 92.2 µM; activity change, negative = inhibition: at the top concentration", "how_it_was_run": "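Luminescence from One-Glo luciferase reagent (30 min, room temperature) measured after 18 h compound treatment at 37 °C. Cells carry the PGC/ERR reporter and were seeded 6 h prior to dosing.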"}
{"smiles": "CS(=O)(=O)c1ccc(C(=O)C2C(=O)CCCC2=O)c([N+](=O)[O-])c1", "activity change, negative = inhibition": "-3.53% (inactive)"}
{"smiles": "CCOCCOC(C)=O", "activity change, negative = inhibition": "-9.27% (inactive)"}
{"smiles": "O=[N+]([O-])c1cc([N+](=O)[O-])c2ccccc2c1", "activity change, negative = inhibition": "-4.17% (inactive)"}
{"system": "not listed separately", "test": "qHTS assay to identify small molecule antagonists of the estrogen related receptor signaling pathway with the pleiotropic PPARgamma coactivator (PGC) cell viability counter screen (AID 1224822; note: potency is the fitted concentration of half-maximal effect)", "conditions": "ERR/PGC reporter cell line viability counter screen; series mostly up to 92.2 µM; viability change, negative = cytotoxic: at the top concentration", "how_it_was_run": "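Fluorescence read-out of CellTiter-Fluor after 30 min at 37 C; PGC/ERR cells, 2,000 per well, had been exposed to DMSO-dissolved compounds for 17.5 h following a 6 h pre-incubation.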"}
{"smiles": "O=c1[nH]c2ccccc2n1CCCN1CCC(n2c(=O)[nH]c3cc(Cl)ccc32)CC1", "Potency": "23.7 µM (active)"}
{"smiles": "CS(=O)(=O)c1ccc(C(=O)C2C(=O)CCCC2=O)c([N+](=O)[O-])c1", "viability change, negative = cytotoxic": "-1.76% (inactive)"}
{"smiles": "CCOCCOC(C)=O", "viability change, negative = cytotoxic": "14.3% (inactive)"}
{"smiles": "O=[N+]([O-])c1cc([N+](=O)[O-])c2ccccc2c1", "viability change, negative = cytotoxic": "13.1% (inactive)"}
{"system": "not listed separately", "test": "qHTS assay to identify small molecule agonists of the estrogen related receptor signaling pathway with the pleiotropic PPARgamma coactivator (PGC) (AID 1224823)", "conditions": "ERR/PGC reporter cell line, luciferase agonist mode; series mostly up to 92.2 µM; activation: at the top concentration", "how_it_was_run": "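Luminescence from One-Glo reagent (30 min, room temperature) was read after 18 h compound treatment at 37 C of PGC/ERR cells plated 6 h beforehand; compounds delivered in DMSO by pin tool.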"}
{"smiles": "O=C1NCN(c2ccccc2)C12CCN(CC1COc3ccccc3O1)CC2", "note": "(stereo not drawn)", "activation": "-9.57% [at 46.1 µM] (inactive)"}
{"smiles": "CS(=O)(=O)c1ccc(C(=O)C2C(=O)CCCC2=O)c([N+](=O)[O-])c1", "activation": "-2.4% (inactive)"}
{"smiles": "CCOCCOC(C)=O", "activation": "-2.79% (inactive)"}
{"smiles": "O=[N+]([O-])c1cc([N+](=O)[O-])c2ccccc2c1", "activation": "-1.87% (inactive)"}
